Results: PubChem BioAssay (NCI)
Compounds without any hit were thinned out: in the full panel of roughly 79,000, 15% have a hit. No stated cut-off is given here; in the data, active means growth inhibition above about 70%; inactive means the rest.

How the values were obtained:
[1] = NCI Yeast Anticancer Drug Screen. Data for the rad50 strain (AID 155);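 further: 0% = growth of vehicle-only cultures of the same strain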; settings: S. cerevisiae rad50 strain growth inhibition; at 50.0 µM; stronger effect = higher value
Summary of the method: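 A DNA repair-deficient yeast mutant serves as the test organism; compound-induced growth inhibition is calculated against vehicle-treated cells.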

[2] = NCI Yeast Anticancer Drug Screen. Data for the mec2-1 strain (AID 157); settings: S. cerevisiae mec2-1 strain, at 50.0 µM, stronger effect = higher value
Summary of the method: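 Compounds were applied to mec2-1 yeast cells. Their growth was then compared with that of vehicle-treated cultures to give growth inhibition.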

[3] = NCI Yeast Anticancer Drug Screen. Data for the sgs1 mgt1 strain (AID 161);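 further: 0% = growth of cultures given vehicle only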; settings: S. cerevisiae sgs1 mgt1 strain, at 50.0 µM, stronger effect = higher value
Summary of the method: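 Growth of a repair-deficient yeast mutant was monitored after compound treatment and expressed as inhibition relative to vehicle-treated cultures.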

[4] = NCI Yeast Anticancer Drug Screen. Data for the cln2 rad14 strain (AID 165);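 further: 0% = growth equal to vehicle treated cultures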; settings: S. cerevisiae cln2 rad14 strain, at 50.0 µM, stronger effect = higher value
Summary of the method: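 Strain: cln2 rad14 yeast, altered in cell cycle control and DNA damage repair. Read-out: growth inhibition vs vehicle.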

[5] = NCI Yeast Anticancer Drug Screen. Data for the bub3 strain (AID 167); settings: S. cerevisiae bub3 mutant strain, at 50.0 µM, stronger effect = higher value
Summary of the method: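 Inhibition values come from growth of compound-treated mutant yeast normalised to vehicle-treated controls.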

[6] = NCI Yeast Anticancer Drug Screen. Data for the mlh1 rad18 strain (AID 175); settings: S. cerevisiae mlh1 rad18 strain growth inhibition; at 50.0 µM; stronger effect = higher value
Summary of the method: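 A repair-deficient yeast strain is exposed to test compound, and growth is scored relative to vehicle-treated controls.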

Measured: growth inhibition

COCN(Cc1ccccc1)C[Si](C)(C)C
inactive: [1] 39.5% | [2] 2% | [3] 1.3% | [4] -20% | [5] 14.2% | [6] -9.6%

Nc1c(N=Nc2ccccc2)cc(S(=O)(=O)O)c2ccccc12
inactive: [1] 2.8% | [2] -23.4% | [3] -1.65% | [4] 6.65% | [5] 3.2% | [6] -2.1%

COc1ccc(CCNC(=O)C(Sc2ccccn2)c2ccccc2)cc1OC (stereo unspecified)
inactive: [1] 20.6% | [2] -29.4% | [3] 5.35% | [4] 23.1% | [5] 30.6% | [6] 27.8%

CC(=O)OCC12CCC(O1)C1C(=O)OC(=O)C12 (stereo unspecified)
inactive: [1] -3.85% | [2] -2.25% | [3] -9.2% | [4] -3.4% | [5] -11.1% | [6] 1.05%

CCN(CC)CCC(C(=O)O)(c1ccccc1)C1(O)CCCC1 (stereo unspecified)
inactive: [1] -7.5% | [2] -13.3% | [3] -7.9% | [4] -26.8% | [5] 7.1% | [6] -25.9%

S=C(NCc1cccnc1)Nc1ccc(Cl)c(Cl)c1
inactive: [1] 26.8% | [2] 13.3% | [3] 27.9% | [4] 5.85% | [5] 27.6% | [6] 13.7%

O=C(N/N=C(/c1nc2ccc(Cl)cc2[nH]c1=O)C(O)c1ccc(Cl)cc1Cl)c1ccncc1 (stereo unspecified)
inactive: [1] 12.5% | [2] 10.2% | [3] -15.5% | [4] -34.6% | [5] -3.6% | [6] 23.1%

CCCCCCCCCCCCCCCCOCC(CCl)OP(=O)(O)OP(=O)(O)OCC1OC(n2ccc(N)nc2=O)C(O)C1O (stereo unspecified)
inactive: [1] -33.3% | [2] -38.9% | [3] 15.1% | [4] -35% | [5] -37.4% | [6] -95.4%

NCCNc1ncnc2ccc(Cl)cc12
inactive: [1] -30.9% | [2] -13.1% | [3] -22.4% | [4] -30.5% | [5] -38.8% | [6] 5.4%

C[C@]12CCC(=O)C=C1CC[C@@H]1C2=CC[C@]2(C)/C(=C\CO)CC[C@@H]12
inactive: [1] 7.5% | [2] -14.4% | [3] 10.8% | [4] -5.4% | [5] -10.8% | [6] 9.4%

c1ccc2c(c1)CCc1c-2n[nH]c1-c1[nH]nc2c1CCc1ccccc1-2
inactive: [1] -12.1% | [2] -10% | [3] -1.3% | [4] -21.9% | [5] -26.2% | [6] -5%

Cc1ccc(-c2cc(=S)n(-c3ccccc3)c3nc(=S)n(-c4ccccc4)c(N)c23)cc1
inactive: [1] 14.4% | [2] 24.4% | [3] 18.1% | [4] -12.9% | [5] 23.8% | [6] 25.9%

Cc1cc2[nH]c(=O)n(C3OC(CO)C(O)C3O)c2cc1C (stereo unspecified)
inactive: [1] -15.2% | [2] 19.1% | [3] 2.4% | [4] -33.2% | [5] -7.6% | [6] -4.4%

COc1ccc(C(=O)c2ccccc2C)cc1OC
inactive: [1] 1.65% | [2] 0.1% | [3] -1.15% | [4] 28.1% | [5] 36.5% | [6] 0.15%

O=c1c(Cl)c(Cl)cnn1-c1ccc([N+](=O)[O-])cc1[N+](=O)[O-]
inactive: [1] 5.7% | [2] 6.7% | [3] 3.05% | [4] -4.25% | [5] -0.65% | [6] 5.75%

C=CCOCC(COC(=O)CCCCCCCCCCCCCCCCC)OCC=C (stereo unspecified)
inactive: [1] -8.85% | [2] -2.85% | [3] -0.25% | [4] 18.9% | [5] -16.8% | [6] 6.5%

N/N=C(\N)N(Cc1ccccc1)c1ccccc1
inactive: [1] 10.3% | [2] 25.7% | [3] 2.85% | [4] -11.6% | [5] -2.6% | [6] 4.75%

Cc1ccc(C(=O)/C=C\C=C\c2ccccc2)cc1
inactive: [1] 16.6% | [2] 27.7% | [3] 41.6% | [4] -3.7% | [5] 50.6% | [6] 19.8%

O=C1OC(C2Cc3cc4c(cc3C2=O)CCC4)c2ccccc21 (stereo unspecified)
inactive: [1] -33.1% | [2] -25.4% | [3] -7.75% | [4] -2.55% | [5] -18.9% | [6] -13.4%

ClC/C(=N\N1CCCCCC1)c1ccccc1
inactive: [1] -7.8% | [2] -4.05% | [3] -4.75% | [4] -10.2% | [5] -1.6% | [6] 2.2%

Cc1ccc(NC(=O)C2c3ccccc3-c3ccccc32)cc1
inactive: [1] 39.4% | [2] 16.6% | [3] 16.9% | [4] -8.35% | [5] 10.9% | [6] 21.1%
